Drawing on ChEMBL document CHEMBL3433997, “St. Jude Leishmania screening dataset” (2016), this text covers inhibition for eleven compounds.

Molecules are shown by their SMILES. “And” between values parts separate entries of the source, which are not always exact repeats. Identical values can stand only once.

What all share (format): functional
In experiment [1] the target is Solute carrier family 2, facilitated glucose transporter member 1 (Homo sapiens) (UniProt P11166). In words: ST_JUDE_LEISH: Cytotoxicity at 2uM final concentration against transgenic Leishmania Mexicana promastigotes LmGLUT1 that are glucose transport deficient and complemented with the human glucose transporter GLUT1. Activity is measured by DNA content using SYBR green in vitro.

Experiment [2] addresses Hexose transporter 1 (Plasmodium falciparum) (UniProt O97467). The experiment is described as follows: ST_JUDE_LEISH: Cytotoxicity at 2uM final concentration against transgenic Leishmania Mexicana promastigotes LmPfHT that are glucose transport deficient and complemented with the Plasmodium falciparum hexose transporter. Activity is measured by DNA content using SYBR green in vitro.

In experiment [3] the target is Glucose transporter (Leishmania mexicana) (UniProt O61059). In words: ST_JUDE_LEISH: Cytotoxicity at 2uM final concentration against transgenic Leishmania Mexicana promastigotes LmGT2 that are glucose transport deficient and complemented with the L. Mexicana glucose transporter 2. Activity is measured by DNA content using SYBR green in vitro.

Sequence of Solute carrier family 2, facilitated glucose transporter member 1 (Homo sapiens) (P11166 whole entry): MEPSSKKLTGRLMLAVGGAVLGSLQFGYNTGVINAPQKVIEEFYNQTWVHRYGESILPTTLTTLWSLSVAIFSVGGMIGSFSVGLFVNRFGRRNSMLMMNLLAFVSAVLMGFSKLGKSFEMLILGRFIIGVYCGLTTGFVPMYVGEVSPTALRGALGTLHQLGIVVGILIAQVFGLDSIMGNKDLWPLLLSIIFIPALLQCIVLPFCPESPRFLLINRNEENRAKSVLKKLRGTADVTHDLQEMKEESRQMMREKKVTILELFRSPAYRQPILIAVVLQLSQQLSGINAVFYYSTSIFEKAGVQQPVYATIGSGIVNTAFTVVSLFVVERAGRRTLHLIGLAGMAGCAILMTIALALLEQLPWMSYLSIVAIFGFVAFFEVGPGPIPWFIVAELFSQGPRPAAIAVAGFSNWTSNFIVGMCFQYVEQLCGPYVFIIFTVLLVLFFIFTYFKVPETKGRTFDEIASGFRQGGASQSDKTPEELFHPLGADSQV

`COc1ccc(C(=O)c2ccc3[nH]cc(C4=CCN(C)CC4)c3c2)cc1`: the inhibition (in general, the drop in the measured response relative to a control, in per cent) was -0.74% in experiment [1], -1.41% in experiment [2] and 0.07% in experiment [3].
For the compound `Cc1ccc2c(C3=CCN(CCCCC4(C)C(=O)Nc5c(F)cccc54)CC3)c(C)[nH]c2c1` (stereo not drawn), the figures for the inhibition in experiment [1], in experiment [2] and in experiment [3] were 2.71%, 1.48% and 1.63%, respectively.
With `O=C(/C=C/c1ccc(Cl)c(Cl)c1)NC1CCC(CN2CCC(c3c[nH]c4cc(O)ccc34)CC2)CC1` (stereo not drawn), the inhibition in experiment [1] was 3.03%; in experiment [2] it was 0.88%; in experiment [3], -0.33%.
With `O=C(C=Cc1ccc(F)c(Br)c1)N1CCC(CN2CCC(c3c[nH]c4ccccc34)CC2)CC1`, the inhibition in experiment [1] is 17.6%; in experiment [2] it was 15.9%; in experiment [3], 13.1%.
Take `Cc1c(C)c2c(c(C)c1O)CC[C@](C)(C(=O)NC1CCC(CN3CCC(c4c[nH]c5ccccc45)CC3)CC1)O2` (stereo partly drawn): the inhibition in experiment [1] is -0.89% and 2.73%; in experiment [2], 2.05% and 2.37%; in experiment [3], -1.4% and -1.2%.
As for `Cc1ccc(CC(C)NCC(O)c2cccc(Br)c2)cc1` (stereo not drawn), the inhibition is 1.02% in experiment [1], -0.15% in experiment [2] and 1.21% in experiment [3].
Taken in the same sequence, the figures for `O=C(NC1CCN(CCc2c[nH]c3ccc(F)cc23)CC1)c1ncc(-c2ccccc2)[nH]1` were 4.04%, 4.4% and 3.98%.
The like results for `COc1cc(NC(=O)c2nn(CCCN3CCC4(CC3)C(=O)NCN4c3ccccc3)cc2-c2ccc(Cl)c(Cl)c2)cc(OC)c1OC` were, in that order, -0.06%, 8.62% and 0.13%.
As for `Cc1ccc(CC(C)NC[C@H](O)c2cccc(Cl)c2)cc1` (stereo partly drawn), the inhibition in experiment [1] was 1.71% and 1.19%; in experiment [2] it was 0.19% and 1.01%; in experiment [3], 1.47% and 1.06%.
As to `Cc1[nH]c2ccc(O)cc2c1C1CCN(CC2CCC(NC(=O)/C=C/c3c(Cl)cccc3Cl)CC2)CC1` (stereo not drawn), the inhibition in experiment [1] was determined as 1.67%; in experiment [2] it was 0.48%; in experiment [3], 3.62%.
Regarding `Cc1ccc(/C=C/C(=O)NC2CCC(CN3CCC(c4c[nH]c5ccccc45)CC3)CC2)cc1C` (stereo not drawn), the inhibition is 3.87% and 0.74% in experiment [1]; 3.35% and 0.58% in experiment [2]; -0.3% and -2.39% in experiment [3].
